Among the data in PubChem BioAssay AID488841 (Sanford-Burnham Center for Chemical Genomics, 2010) are inhibition values, retold here.

The structures appear in SMILES notation. About 380 (27%) of roughly 1,400 compounds were called active. This is one part of the list. Unmarked numbers belong to inactive results.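 Rule for the calls: active = mean inhibition above 50% across duplicate retests at 10 µM; inactive = the rest.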

The test in a line: inhibition of NALP1/ASC/caspase-1 reporter signal in yeast, confirmation, NALP1 inhibitor project, S. cerevisiae, luminescence, single concentration (AID 488841).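 Note: plate controls were DMSO in galactose medium for no effect and cells in plain SD medium for full effect.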 The settings on record: S. cerevisiae NALP1/ASC/Caspase-1 reporter, beta-gal luminescence; at 10 µM; hits give high values.
The term inhibition denotes the drop in the measured response relative to a control, in per cent. Take `COc1ccc(C(CCNCc2ccccc2F)c2ccc(F)cc2)cc1` (configuration not stated): the inhibition was 48.2%.

On to `Cc1ccc(Nc2nc(N)c([N+](=O)[O-])c(NCc3ccco3)n2)cc1C`, for which the inhibition is 60.3% (active).

Consider `COC(=O)N/N=C(\C)c1ccc2ccccc2c1OC(F)F`, for which the inhibition is 55.9% (active).

On to `CSc1nc(C)cc(OCCO)n1`, for which the inhibition was 27.2%.

Turning to `CCn1c(C)[n+](CC(O)COCC2CC=CCC2)c2ccccc21` (configuration not stated), the inhibition is 40%.

As for `CC(C)c1ccc(CN2CCN(C(=O)CCl)CC2)cc1`, the inhibition is 39.5%.

Regarding `Brc1ccc2c(c1)OCCOCCOc1cc(Br)ccc1OCCOCCOCCO2`, the inhibition is 59.6% (active).

In the case of `NC(=O)C1(N2CCCCC2)CCN(Cc2nc(-c3cccs3)no2)CC1`, the inhibition is 37.5%.

Regarding `CC1(C)CCSC(/C=C/c2ccccc2)=N1`, the inhibition was 84% (active).

As to `O=C(NC1CCCC1)C(c1ccccn1)N(C(=O)c1csnn1)C1CC1` (configuration not stated), the inhibition was 18.6%.

Consider `O=C(/C=C\Nc1cccc(F)c1)c1cccs1`, for which the inhibition was 31.6%.

In the case of `CC1CCCCN1S(=O)(=O)c1cnc(Cl)c(Br)c1` (configuration not stated), the inhibition is 68.1% (active).

Turning to `COc1cc(-c2nc(C(F)(F)F)c(OC)o2)cc(OC)c1OC`, the inhibition was 28.9%.

`CN1c2ccccc2Sc2cc(N)ccc21`: the inhibition is 94% (active).

Consider `Clc1ccc(N2CCN(c3cnc4ccccc4n3)CC2)cc1`, for which the inhibition was 37.4%.

Regarding `OCCCN=c1cc(-c2ccccc2)oc2ccc(Cl)cc12`, the inhibition was 43.6%.

As for `O=C(O)[C@@H](c1ccccc1)N1Cc2ccccc2C1=O`, the inhibition is 26.9%.

Regarding `Cc1ccc(NC(=O)N(C2CCCCC2)C(C)c2cccnc2)cc1C` (configuration not stated), the inhibition is 32.9%.

Consider `CCCCC(C(=O)NC1CCCC1)N(Cc1ccco1)C(=O)Cn1nnc(-c2ccc(F)cc2)n1` (configuration not stated), for which the inhibition is 27.3%.

Take `COc1ccc(NC(=O)c2ccc(C)cc2)c(OC)c1`: the inhibition was 37.7%.

Regarding `NC(=O)/C=C\C(=O)Nc1cccc(C(F)(F)F)c1`, the inhibition is 71.8% (active).

Turning to `C=CCNC(=S)N/N=C(\C)c1ccccn1`, the inhibition is 57.5% (active).

Take `Cc1ccc2oc(-c3ccc(NC(=O)c4cccnc4)cc3)nc2c1`: the inhibition is 44.6%.

With `O=C(Nc1ccc(Br)c(Cl)c1)C1CC1`, the inhibition was 56.2% (active).

As to `COc1ccc(NCc2ccc([N+](=O)[O-])s2)c(OC)c1`, the inhibition was 49.1%.

For the compound `CN(C)CCN(Cc1ccccc1)c1nccc(N(C)C)c1C#N`, the inhibition is 25.1%.

In the case of `C(#Cc1ccc(C#CCN2CCCC2)cc1)CN1CCCC1`, the inhibition was 17.6%.

Take `Cc1ccc(-c2csc3ncnc(Oc4cccc5ccc(C)nc45)c23)cc1`: the inhibition was 19.6%.

On to `Cc1[nH]c2ccccc2c1C(=O)CSc1nc2ncc(Cl)cc2[nH]1`, for which the inhibition was 25.4%.

Consider `Cc1nn(-c2ccccc2)c(Cl)c1/C=C(\C#N)C(=O)NC(C)C`, for which the inhibition is 55.2% (active).

Consider `Cc1ccc(N2C(=O)CC(Sc3ccccc3C(=O)O)C2=O)cc1` (configuration not stated), for which the inhibition is 40.4%.

Consider `N/C(Cc1ccc(Cl)cc1Cl)=N\OC(=O)c1cccs1`, for which the inhibition is 51.2% (active).

Consider `S=C(NCCc1ccccc1)Nc1ccc(Br)cc1`, for which the inhibition was 70.2% (active).

For the compound `O=C(COC(=O)CCC1CCCCC1)Nc1ccc(OC(F)F)cc1`, the inhibition was 19.5%.

As for `CC(NC(=O)c1ccc(F)cc1)C(=O)NC1=NCCS1` (configuration not stated), the inhibition was 22.1%.

Consider `CCC(C)C(=O)N1c2ccccc2C(=C2SC(C(=O)OC)=C(C(=O)OC)S2)C(=S)C1(C)C` (configuration not stated), for which the inhibition is 40%.

As for `COC(=O)c1ccccc1NC(=O)CN1CCC(n2nnc3cc(F)ccc32)CC1`, the inhibition is 24.9%.

With `CCOC(=O)c1c(C)[nH]c2c1-c1ccccc1C(=O)C2=O`, the inhibition was 25.1%.

With `CC(C)(C#CCN1CCCCC1)OCCOC(c1ccccc1)c1ccccc1`, the inhibition was 28.1%.

In the case of `C=CCOc1ccc2ccccc2c1/C=N/O`, the inhibition was 52.7% (active).

Regarding `NC(=O)c1ncc(C(F)(F)F)cc1Oc1ccc(C(F)(F)F)cc1`, the inhibition was 28.9%.

For `c1ccc(-c2cccc(-c3ccccn3)n2)nc1`, the inhibition was 86.2% (active).

Turning to `Cc1ccnc(NS(=O)(=O)c2ccc(NC(=O)CSc3nc(-c4ccccc4)cc(=O)[nH]3)cc2)n1`, the inhibition is 12.6%.

Take `COc1ccccc1OCC(=O)N/N=C/C=C/c1ccc([N+](=O)[O-])o1`: the inhibition was 32.6%.

For the compound `CCOc1ccccc1N/C=C(\C#N)c1nc2ccccc2n1C`, the inhibition was 12.5%.

As for `CCOC(=O)C1(Cc2ccc(OC)cc2)CCN(C(=O)CCc2cnccn2)CC1`, the inhibition is 25.1%.

Take `CC1CC1C(=O)Nc1nc(-c2ccccc2)cs1` (configuration not stated): the inhibition is 66.7% (active).

Consider `OCCn1c(-c2ccc(F)cc2)csc1=Nc1ccccc1`, for which the inhibition is 27.4%.

With `Cc1cc(C)cc(NS(=O)(=O)c2ccc(NC(=O)C3CCCCC3C(=O)O)cc2)c1` (configuration not stated), the inhibition is 35.4%.

As for `O=C(/C=C/c1ccc(F)cc1)NCCc1ccc2c(c1)OCCO2`, the inhibition is 49.3%.

Regarding `CN(C)c1ccc(NC(=O)COC(=O)c2cc(Cl)ccc2[N+](=O)[O-])cc1`, the inhibition was 62.9% (active).

On to `O=C1C=CC(=O)N1c1ccc(OC(F)F)cc1`, for which the inhibition was 59.8% (active).

Turning to `Cc1cc(Nc2ccccc2)nn1C(=O)c1ccccc1`, the inhibition is 44.5%.

With `Nc1c(C(=O)NCc2ccc3c(c2)OCO3)nnn1-c1ccc(OC(F)(F)F)cc1`, the inhibition is 31.3%.

Consider `O=[N+]([O-])c1ccc(OCC(O)CN2CCN(c3ccccc3F)CC2)cc1` (configuration not stated), for which the inhibition was 55.2% (active).

Consider `C/C(=N\N1CCN(c2ccc(Cl)cc2)CC1)c1ccco1`, for which the inhibition was 23.6%.

`N#CC(C#N)=c1ccc2c(c1)N1C3=C(CCCC3)CC3CCCCC31N=2` (configuration not stated): the inhibition is 7.95%.

`O=[N+]([O-])c1ccc(NC(=S)NCCc2ccc(F)cc2)cc1`: the inhibition is 85.5% (active).

As to `Cn1cc(CC(=O)Nc2cccc(C#N)c2)c2ccccc21`, the inhibition was 26.6%.

On to `CCc1oc2ccccc2c1C(=O)CCN1CCCCC1`, for which the inhibition is 37.6%.

In the case of `CN(C)c1ccc(/C=N/NC(=O)c2nnn(-c3nonc3N)c2CN(C)c2ccccc2)cc1`, the inhibition was 25.6%.

In the case of `Cc1cccc(C)c1NC(=O)C(Cl)C(=O)c1ccccc1` (configuration not stated), the inhibition is 12.7%.

Take `Clc1ccc(OCCCNCc2ccccc2)c2ccccc12`: the inhibition was 49.3%.

Consider `CCOc1ccc(N=c2oc3cc(O)ccc3cc2C(=O)NCC2CCCO2)cc1` (configuration not stated), for which the inhibition is 24.5%.

For the compound `O=C(NC(=O)N1CCN(c2ccc(F)cc2)CC1)c1ccccc1`, the inhibition is 32.6%.

As to `Cc1ccc(Cl)cc1N1CCN(S(C)(=O)=O)CC1`, the inhibition was 39.6%.

Turning to `CCOC(=O)N1CCC(=NNS(=O)(=O)c2cccc([N+](=O)[O-])c2)CC1`, the inhibition was 24%.
